tim23-1 inh: growth inhibitors of tim23-1 mutant yeast, primary screen, luminescence, uHTS; S. cerevisiae tim23-1 growth, BacTiter-Glo luminescence, 24 h; inhibition, % at 20 µM; actives 1.3% (n = 330,000);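 active = growth inhibition of the mutant yeast at or above 50%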;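 note: temperature-sensitive mutant grown at 25 °C; plate controls were DMSO-treated mutant yeast for no effect and medium wells lacking yeast for full effect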
NALP1 yeast inh: NALP1 inflammasome inhibitors in reconstituted yeast, colorimetric, S. cerevisiae, triplicate retest; S. cerevisiae NALP1/ASC/caspase-1 growth, X-gal OD620, 72 h; inhibition, % at 10 µM; actives 0.61% (n = 280,000); AID 2071, 2009; in the data active = inhibition mostly above about 24%, no sharp cut-off; inactive = mostly below about 32%
NALP3 yeast inh: NALP3 inflammasome inhibitors in reconstituted yeast, primary screen, luminescence, uHTS; AID 2825, 2010; Yeast reconstituted NLRP3/ASC/caspase-1, beta-gal luminescence, 24 h; actives 0.39% (n = 330,000); inhibition, % at 10 µM;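 active = inhibition of 50% or more; inactive = inhibition below 50%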;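 note: plate controls were induced DMSO wells for no effect and uninduced yeast grown without galactose for full effect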
tim10-1 inh: growth inhibitors of tim10-1 mutant yeast, primary screen, luminescence, uHTS. actives 2.2% (n = 330,000). AID 463190, 2010. S. cerevisiae tim10-1 ts strain growth, BacTiter-Glo, 24 h. inhibition, % at 20 µM;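 active = inhibition of at least 40%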;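 note: mutant grown at 25 °C; 0% = DMSO wells with yeast and 100% = wells holding no yeast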
TIM10 inh: growth inhibitors of isogenic TIM10 control yeast, primary screen, counter-screen for tim10-1 yeast inhibitor project, luminescence, uHTS | S. cerevisiae TIM10 strain growth, BacTiter-Glo luminescence, 24 h | inhibition, % at 10 µM | actives 1.4% (n = 330,000);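 active = inhibition of 40% or more at the single tested concentration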;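 note: wild-type TIM10 isogenic control strain grown at permissive 25 °C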
tim10-1 conf: growth inhibitors of tim10-1 mutant yeast, confirmation, single concentration, luminescence, S. cerevisiae; inhibition, % at 20 µM; shares compounds with tim10-1 inh; S. cerevisiae tim10-1 ts strain growth, BacTiter-Glo, 24 h; actives 56% (n = 7,400);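 active = inhibition of yeast growth at or above a set limit in either of two repeat tests at 20 µM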;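 note: tim10-1 mutant grown at permissive 25 °C to find synthetic lethal compounds; 0% = DMSO yeast wells and 100% = medium wells without yeast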
tim10 confirm: growth inhibitors of wild-type TIM10 yeast, confirmation, counter-screen for tim10-1 synthetic lethality project, single concentration, luminescence, S. cerevisiae; S. cerevisiae tim10 strain growth, BacTiter-Glo luminescence, 24 h; actives 63% (n = 4,600); AID 463215, 2010; inhibition, % at 10 µM; shares compounds with TIM10 inh;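 active = inhibition of yeast growth at or above a set limit in either of two replicates at 10 µM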;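 note: this counterscreen used the strain with wild-type TIM10; 0% = yeast with DMSO and 100% = medium wells lacking yeast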
tim23-1 confirm: tim23-1 mutant yeast growth inhibitors, confirmation, luminescence, single concentration; shares compounds with tim23-1 inh; S. cerevisiae tim23-1 growth, BacTiter-Glo luminescence, 24 h; inhibition, % at 20 µM; actives 83% (n = 4,400); AID 463218, 2010;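 active = inhibition above about 39% in either of two replicate wells at 20 µM, limit read from the data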;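 note: temperature-sensitive tim23-1 mutant grown at 25 °C; 0% = DMSO wells with yeast and 100% = medium wells without yeast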
An asterisk follows results filed as active; · = no result shown. This is a sample that favours compounds with a hit; in the whole collection about 4.1% have one here.

SMILES | tim23-1 inh | NALP1 yeast inh | NALP3 yeast inh | tim10-1 inh | TIM10 inh | tim10-1 conf | tim10 confirm | tim23-1 confirm
Cc1cc(C)c2c(=O)n(CC(=O)Nc3ccc(Cl)cc3)sc2n1 | 18 | · | 21 | 91* | 86* | 93* | 96* | ·
O=C1SC(SCc2ccccc2)=N/C1=C\c1ccco1 | 54* | 18 | 10 | 57* | 43* | 40* | 49* | 58*
Cc1cc(C)n(S(=O)(=O)/C=C/c2ccccc2)n1 | 28 | · | 18 | 50* | 44* | 42* | 42* | ·
CCN1N=C(c2cc(Cl)sc2Cl)CSC1=O | 15 | 2 | 34 | 22 | -21 | · | · | ·
COCCCNC(=S)N/N=C/c1ccc(OC)cc1 | 30 | -4 | 10 | 25 | 27 | · | · | ·
O=C(OCn1ncc(Cl)c(Cl)c1=O)c1ccc(F)cc1 | 75* | -3 | -3 | 66* | 59* | 61* | 54* | 85*
CC(C)(C)C(=O)NC(=S)N1CCc2ccccc21 | 3 | 17 | -1 | 12 | 3 | · | · | ·
CC(C)N(CC(=O)Nc1ccc(Cl)cc1C(F)(F)F)C(=O)CCl | 55* | 5 | 12 | 47* | 67* | 59* | 56* | 54*
CCCN1C(=O)/C(=C2\SC(N3CCCCC3)=NC2=O)c2ccccc21 | 50* | 36 | 22 | 42* | 30 | 32* | · | 48*
O=c1[nH]cnc2c1c(-c1ccccc1)cn2-c1ccccc1 | 34 | 12 | -26 | 34 | 24 | · | · | ·
Cc1ccc(S(=O)(=O)NCc2ccccc2C)cc1 | 25 | 13 | 11 | 6 | -11 | · | · | ·
CNC(=O)/C(C#N)=C/c1cccc(Oc2ccccc2)c1 | 91* | · | 25 | 87* | 78* | 90* | 78* | 80*
Cc1cccc(/C=N/NC(=O)c2cc(Br)ccc2OCc2ccccc2)n1 | 20 | -7 | 7 | 20 | -10 | · | · | ·
CC/C(=C(\c1ccccc1)c1ccc(OCCN(C)C)cc1)c1ccccc1 | 43 | · | 41 | 33 | 29 | · | · | 34
CCc1cc2cc(C)cc(C)c2nc1SCC(=O)N1CCN(C(=O)c2ccco2)CC1 | 20 | 11 | 20 | 3 | -8 | · | · | ·
COc1cc(C(=O)Nc2nc(C)cc(C)n2)cc(OC)c1OC | 12 | 1 | 13 | -8 | 4 | · | · | ·
C=CCNC(=O)CSc1nnc(-c2ccc(S(=O)(=O)N3CCCC3)cc2)n1C | 7 | -6 | 13 | -4 | -5 | · | · | ·
COc1ccc(/C=C/C(=O)NCCCNC(=O)/C=C/c2ccc(OC)c(OC)c2)cc1OC | 5 | · | 16 | -10 | 4 | · | · | ·
Cc1ccc(/C(N)=N/OC(=O)CCC2CCCCC2)cc1 | 77* | -2 | -1 | 60* | 83* | 44* | 82* | 71*
Oc1c(C(c2cccs2)N2CCN(c3ccccc3)CC2)ccc2cccnc12 (stereo unspecified) | 59* | 4 | 15 | 56* | 1 | 40* | · | 78*
C(=C\c1nc(N2CCCCCC2)c2ccccc2n1)/c1ccccc1 | 50* | 57* | 27 | 46* | 44* | 31* | 19 | 38
O=C(CN1C(=O)NC2(CCCCCC2)C1=O)c1ccc(F)cc1 | -10 | · | 17 | -34 | -14 | · | · | ·
CC(=O)c1c(C)[nH]c(C(=O)CN2CCN(S(=O)(=O)c3ccccc3)CC2)c1C | -4 | · | 3 | -6 | 4 | · | · | ·
CCc1cc(=O)oc2cc(OC(C)C(=O)O)c(Cl)cc12 (stereo unspecified) | -11 | 10 | -4 | 3 | 9 | · | · | ·
O=C(Nc1ccc(S(=O)(=O)Nc2ncccn2)cc1)c1cccc(S(=O)(=O)N2CCCC2)c1 | -18 | · | -10 | -7 | -25 | · | · | ·
SMILES | tim23-1 inh | NALP1 yeast inh | NALP3 yeast inh | tim10-1 inh | TIM10 inh | tim10-1 conf | tim10 confirm | tim23-1 confirm
COc1ccc(NC(=O)/C(C#N)=C/c2ncc([N+](=O)[O-])n2C)c(OC)c1 | 84* | · | 48 | 58* | 25 | 66* | · | 81*
CC(=O)Oc1c(C)cc(O)c2ccccc12 | 20 | -4 | 6 | 22 | 11 | · | · | ·
O=C(COn1nnc2ccc(Cl)cc21)Nc1ccc(F)cc1 | 29 | 1 | -20 | 20 | 28 | · | · | ·
Oc1c(Br)cc(Br)cc1/C=N/n1c(-c2ccccc2)n[nH]c1=S | 80* | -3 | 21 | 66* | 39 | 50* | · | 88*
CCOc1cc(Cl)c(NC(C)=O)cc1OCC | 15 | 17 | 13 | -1 | -9 | · | · | ·
N/C(Cc1ccc([N+](=O)[O-])cc1)=N\OC(=O)c1ccc2ccccc2c1 | 81* | 30 | 28 | 54* | 90* | 47* | 89* | 92*
CC(C)(C)C1C/C(=C/c2ccccn2)C(=O)/C(=C/c2ccccn2)C1 (stereo unspecified) | 68* | -8 | 27 | 66* | 69* | 70* | 75* | 27
CCc1c(C)c(C#N)c2nc3ccccc3n2c1NCCN(C)C | 59* | 32* | 36 | 63* | 58* | 56* | 34* | 65*
CCc1ccc(NC2=CC(=O)C(=O)c3ccccc32)cc1 | 2 | · | 36 | 8 | 25 | · | · | ·
CC1=C(C#N)c2nc(N)c(C#N)c(C)c2/C1=C\c1ccc(C)cc1 | 56* | 17 | 21 | 73* | 82* | 90* | 1 | 68*
CCN(CC)S(=O)(=O)c1ccc(NC(=O)COC(=O)CCc2cc(OC)c(OC)c(OC)c2)cc1 | 5 | 14 | 11 | 7 | 12 | · | · | ·
COc1cc2c(cc1OC)C(c1ccc(-c3ccc(Cl)c(Cl)c3)o1)=NCC2 | 57* | 6 | 28 | 56* | 37 | 44* | · | 54*
CC1CN(S(=O)(=O)c2cccc(C(=O)N(CCc3ccccc3)Cc3ccccc3)c2)CC(C)O1 (stereo unspecified) | 33 | · | 17 | 40 | 20 | · | · | ·
O=C(NC1CC1)c1ccc2c(c1)C1C3CCC(C3)C1C(c1ccccc1)N2 (stereo unspecified) | 62* | 39 | -2 | 50* | 41* | 42* | 0 | 54*

From PubChem
